Screens: PubChem, National Center for Advancing Translational Sciences (NCATS)
JMJD2A Tudor inh = qHTS Assay for Inhibitors of JMJD2A-Tudor Domain | AlphaScreen JMJD2A-Tudor / H3K4me3 peptide binding | 390,000 tested, 4.4% active | Lysine-specific demethylase 4A (Homo sapiens), O75164 | Potency, µM (titrated, usually from 114 µM), without a hit: at the highest dose activity change, negative = inhibition, usual class: inhibitors; also: % is scaled to controls: 0 for no effect and ±100 for the full control effect; nearly all actives have a fitted effect of over 50% in size
BAZ2B block = qHTS Assay for Inhibitors of BAZ2B; AlphaScreen BAZ2B-H3K14Ac peptide displacement; Bromodomain adjacent to zinc finger domain protein 2B (Homo sapiens), Q9UIF8; AID 504333, 2011; 360,000 tested, 4.4% active; Potency, µM (titrated, usually from 114 µM), for inactives: at the highest dose activity change, negative = inhibition, hits mostly inhibitors; also: % is scaled to controls: 0 for no effect and ±100 for the full control effect; nearly all actives have a fitted effect of over 60% in size
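BAZ2B (50 nM) with biotin-H3(5-23)K14Ac peptide (50 nM) in PBS pH 7.4, 0.01% Tween-20, preformed 30 min, then compound 30 min at room temperature; top concentration 110uM. AlphaScreen streptavidin donor/nickel chelate acceptor beads (10 ug/mL final), 20 min dark, signal read.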
L3MBTL1 inh = qHTS Assay for the Inhibitors of L3MBTL1. Potency, µM (doses to about 57.1 µM), inactives show at the top dose activity, negative = inhibition, hits mostly inhibitors. Lethal(3)malignant brain tumor-like protein 1 (Homo sapiens), Q9Y468. 230,000 tested, 0.66% active. AlphaScreen L3MBTL1–H3K9me1 peptide binding; also: % is scaled to controls: 0 for no effect and ±100 for the full control effect; nearly all actives have a fitted effect of over 60% in size
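Read-out is AlphaScreen signal from streptavidin donor and nickel chelate acceptor beads (10 ug/mL final each) bridging L3MBTL1 (50 nM) and biotinylated K9-monomethylated H3(1-15) peptide (75 nM), after 30 min compound exposure at room temperature.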
G9a inh = qHTS Assay for Inhibitors of Histone Lysine Methyltransferase G9a; G9a H3K9 monomethylation, AlphaScreen, 2 h; Histone-lysine N-methyltransferase EHMT2 (Homo sapiens), Q96KQ7; Potency, µM (series often up to 102 µM), for inactives: at the highest dose activity, negative = inhibition, most hits filed as inhibitors; 350,000 tested, 8.8% active; also: % is scaled to controls: 0 for no effect and ±100 for the full control effect; nearly all actives have a fitted effect of over 75% in size
Target sequence (Q96KQ7 913-1193 limits assumed): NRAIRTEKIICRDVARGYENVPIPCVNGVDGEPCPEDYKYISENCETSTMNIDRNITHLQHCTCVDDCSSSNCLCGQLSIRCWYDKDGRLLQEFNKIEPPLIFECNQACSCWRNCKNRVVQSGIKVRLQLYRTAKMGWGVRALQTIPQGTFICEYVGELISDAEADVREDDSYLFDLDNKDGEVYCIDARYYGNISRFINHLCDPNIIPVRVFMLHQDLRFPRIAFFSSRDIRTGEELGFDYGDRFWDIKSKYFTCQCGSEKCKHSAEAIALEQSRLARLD
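Readings reflect AlphaScreen signal from monomethyl-H3K9 antibody detection. HMT at 20 nM; substrate b-H3K9 500 nM; cofactor SAM 20 uM; 2 h RT reaction; compounds tested as titrations in qHTS with 15 min preincubation.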
GLS inhibitor = qHTS for Inhibitors of Glutaminase (GLS) | Potency, µM (series often up to 45.5 µM), for the others: at the highest dose activity change, negative = inhibition, most hits filed as inhibitors | GLS enzymatic activity, qHTS titration | AID 624170, 2012 | Glutaminase kidney isoform, mitochondrial (Homo sapiens), O94925 | 410,000 tested, 0.21% active; also: % is scaled to controls: 0 for no effect and ±100 for the full control effect
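Enzyme dispensed in phosphate buffer (45 mM, pH 8.2, 0.02% Tween-20), compounds pinned in, then 1 mM L-glutamine solution and the glutamate oxidase–HRP–Amplex Red mix added; fluorescence read immediately and again after 30 min at room temperature.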
HP1b chromo inh = HTS for Inhibitors of HP1-beta Chromodomain Interactions with Methylated Histone Tails. AID 540317, 2011. AlphaScreen HP1-beta / biotin-H3K9me3 peptide binding. Potency, µM (top dose mostly 114 µM), for inactives: at the highest dose activity change, negative = inhibition, most hits filed as inhibitors. 390,000 tested, 0.56% active. Chromobox protein homolog 1 (Homo sapiens), P83916; also: nearly all actives have a fitted effect of over 70% in size
Target sequence (P83916 whole entry, looked up): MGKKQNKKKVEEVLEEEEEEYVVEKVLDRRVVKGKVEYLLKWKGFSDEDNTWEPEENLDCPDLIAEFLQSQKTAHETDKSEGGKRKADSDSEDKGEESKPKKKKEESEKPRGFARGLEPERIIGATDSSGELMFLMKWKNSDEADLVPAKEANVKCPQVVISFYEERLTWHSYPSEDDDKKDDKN
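AlphaScreen: HP1-beta (50 nM) preformed 30 min with biotin-H3(1-18)K9me3 peptide (50 nM) in PBS pH 7.4, 0.01% Tween-20. Compound added for 30 min at RT, then streptavidin donor/nickel chelate acceptor beads (10 ug/mL) for 30 min.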
* marks the source's active call; other numbers are inactive results; ? = inconclusive; · = no result given; ! = not confirmed by another sample; [ ] = dose if it differs, or a comment. A selection: hits, their analogues and other compounds. The true share with any hit is near 10%. Calls follow the shape of the dose curve; as a rule, active = well fitted curve in the direction sought with a large enough effect; inconclusive = small, poorly fitted or top-dose-only effect, or another doubt; inactive = no such curve, though single readings can be large; an effect the other way counts as inactive or inconclusive. Potency is read from the fitted curve at half-maximal effect.

SMILES	JMJD2A Tudor inh	BAZ2B block	L3MBTL1 inh	G9a inh	GLS inhibitor	HP1b chromo inh
Cc1ccc(S(=O)(=O)N2CCCC2)cc1C(=O)NCCN1CCOCC1	-7%	?	·	79µM*	-10%	28%
CCCCCc1cc(=O)oc2c(C(CCN(CC)CC)c3ccc(N(C)C)cc3)c(OC)cc(OC)c12 (stereo not given)	28µM*	14µM*	·	?	18%	?
COc1ccc(CCNC[C@H](O)COc2cccc(C)c2)cc1OC	·	·	·	·	0%	·
CSc1ccc(C2c3[nH]c4ccccc4c3CCN2C(=O)CCC2CCCC2)cc1 (stereo not given)	?	?	·	-30%[59 µM]	-11%	-6%[57 µM]
Fc1ccc(Nc2c(-c3ccccn3)nc3ccc(Cl)cn23)cc1	?	?	·	-2%[59 µM]	22%	33%
O=c1cc(CSc2ncn[nH]2)[nH]c2c(Cl)cccc12	-13%	1%	·	10%[59 µM]	2%	25%[57 µM]
Cc1[nH]n(-c2ccccc2)c(=O)c1N=Nc1c(Cl)cccc1Cl	-22%	?	-1%	22µM*	0%	19%
CCN(CC)c1ccc2nc3ccc(N)cc3[n+](-c3ccccc3)c2c1	45µM*	13µM*	?	-33%[0.501 µM]	-4%	-89%
O=C(N/N=C/c1ccc(O)c([N+](=O)[O-])c1)C(O)(c1ccccc1)c1ccccc1	-19%	3%[57.1 µM]	-5%	·	-12%	13%
CCCC(=O)O[C@]1(C(=O)COC(C)=O)CC[C@H]2C3C[C@H](F)C4=CC(=O)C=CC4(C)[C@@]3(F)[C@@H](O)CC21C (stereo not given in full)	·	·	·	-6%[12.7 µM]	6%	·
O=C(Oc1ccccc1)n1c(=S)oc2ccccc21	20µM*	-4%	5%	3.5µM*	27%	-12%
CC(=O)Nc1c(Br)cc2c(c1Br)C(=O)c1ccccc1-2	-10%	·	·	·	-2%	28%
O=C(c1ccc(COc2ccccc2Br)o1)N1CCN(c2ccccn2)CC1	?	-27%[57.1 µM]	-23%	-4%	·	-8%
CC1Cc2cc(S(=O)(=O)CCC(=O)Nc3ccccc3F)ccc2N1C(=O)C1CC1 (stereo not given)	-12%	-6%	·	-9%[59 µM]	1%	31%
COc1ccc(N=C2C(=O)N3CCCc4cccc2c43)cc1	-26%	?	-8%	?	5%	0%
CCC1OC(=O)C[C@H](O)C(C)[C@@H](O[C@@H]2OC(C)C(O)C(N(C)C)C2O)C(CCN2CC(C)CC(C)C2)CC(C)C(=O)/C=C/C(C)=C\[C@@H]1COC1OC(C)C(O)C(OC)C1OC (stereo not given in full)	·	·	·	-48%[2.33 µM]	?	·
CCCc1cc(=O)n2[nH]c(NC(=O)c3ccccc3Cl)nc2n1	7%	-4%	·	2%[59 µM]	-6%	31%
O=C(Nc1nnc(S(=O)(=O)N2CCCCCC2)s1)c1ccccc1F	40µM*!	10µM*!	7%	11µM*!	-1%	51%
Cc1ccc(NCc2ccccc2O)cc1C	50µM*	?	·	?	4%	?
COc1cccc(NC=C2C(=O)OC(C)(C)OC2=O)c1	-4%	0%	2%	22%	1%	19%
COc1ccc(/C=C2\SC(=O)N(CCNC(=O)CN3C(=O)NC4(CCCC4)C3=O)C2=O)cc1	-21%	9%	6%	50µM*	-2%	13%
CCOC(=O)c1c(NC(C)=O)c2c3c(sc2n1Cc1nc(-c2cccc(C)c2)oc1C)CCCC3	-15%	0%	·	1%[59 µM]	-7%	25%
Nn1c(SCCOc2ccccc2)nnc1-c1cccnc1	-16%	-3%	5%	50µM*	8%	25%
CCOc1ccc(C(=O)Nc2cc(-c3ccccc3)no2)cc1	-21%	-1%	·	-3%[59 µM]	-6%	29%
O=C(NC(Cc1ccccc1)C(=O)O)/C(=C/c1ccco1)NC(=O)c1cccc([N+](=O)[O-])c1 (stereo not given)	-12%	8%	·	45µM*	9%	50%
SMILES	JMJD2A Tudor inh	BAZ2B block	L3MBTL1 inh	G9a inh	GLS inhibitor	HP1b chromo inh
COc1ccc(N2CCN(C(=O)C(C)n3c(=O)cc(C(F)(F)F)c4c(C)nn(C)c43)CC2)cc1 (stereo not given)	-24%	35µM*	·	10µM*	18%	?
O=C(CN1CCN(Cc2ccccc2)CC1)NNC(=O)c1ccc(Cl)cc1	-6%	13%	4%	50µM*	5%	17%
Cc1ccnc(SCC(=O)c2cc3ccccc3o2)n1	-5%	-11%	7%	45µM*	5%	25%
COc1cccc(/C=C2\SC(=S)N(CCCC(=O)Nc3ccc(C(=O)O)cc3)C2=O)c1	?	?	·	·	9%	-9%
Cc1sc(NC(=O)c2ccco2)c(C(Nc2ccccn2)c2ccccc2)c1C (stereo not given)	-42%	-36%	-1%	45µM*	6%	-20%
Cc1ccc(OCC(=O)N/N=C/C=C/c2ccco2)cc1	?	-28%	?	-23%[59 µM]	-5%	-5%
CC(N)CCCP(=O)(O)O (stereo not given)	·	·	·	8%[59 µM]	·	·
CC(=O)c1cccc(CN2CCC(CO)(CCCc3ccccc3)CC2)c1	-13%	-2%	?	·	4%	40%
Cc1ccc(NC(=O)Cn2c(C)cc(C)c(C#N)c2=O)cc1	10%	-1%	·	1%[12.7 µM]	0%	28%
COc1cc2cc(NC(C)=O)cc(NCc3ccccc3)c2cc1OC	?	45µM*	-16%	?	-6%	-2%
CC1CCN(CCNC(=S)Nc2ccc(Cl)cc2)CC1	-7%[57.1 µM]	1%	-3%	45µM*	-4%	36%
N#Cc1c(-c2ccccc2)cc(-c2ccccc2)nc1SCC(=O)NCC(=O)O	-12%	-15%	8%	45µM*	?	-10%
Cc1cccc(NC(=O)c2ccc3snnc3c2)c1C	6%	-1%	·	5%[59 µM]	3%	36%
COc1cc(OC)c(NC(=O)c2nn(-c3ccc(C)cc3)c(=O)c3c2c2ccccc2n3C)cc1Cl	-16%	·	·	-5%[59 µM]	5%	9%
